Source: PubChem BioAssay (Tox21)
Several values for one entry are separate records, joined by “and”; a condition that tells them apart may be missing. Equal values may be shown once. The source holds several records for some structures; these can differ, active in one and inactive in another. Activity calls are given as the source filed them. Entries that show only a call come without a potency. Unless noted, calls come from the whole dose curve; as a rule, active = well fitted curve in the direction sought with a large enough effect in the repeat runs; inconclusive = weak or mixed curves; inactive = no such curve, though single readings can be large; an effect the other way counts as inactive or inconclusive.

Tests used:
[1] = qHTS assay to identify small molecule antagonists of the glucocorticoid receptor (GR) signaling pathway - cell viability counter screen (AID 720693); note: nearly all actives have a fitted effect of over 55% in size
[2] = qHTS assay for identifying genotoxic compounds that show differential cytotoxicity against isogenic chicken DT40 cell lines with known DNA damage response pathways - wild type cell line (AID 743012); note: nearly all actives have a fitted effect of over 60% in size; note: potency is the fitted concentration of half-maximal effect
In short: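 First, wild type DT40 cells were plated at 300 per well and equilibrated about 0.5 h at 37 C/5% CO2. Next, compounds in DMSO were added and exposure lasted 40 h. Finally, CellTiter-Glo was added for 30 min at room temperature and luminescence recorded.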

[3] = qHTS assay for identifying genotoxic compounds that show differential cytotoxicity against isogenic chicken DT40 cell lines with known DNA damage response pathways - Rev3 mutant cell line (AID 743014); note: nearly all actives have a fitted effect of over 55% in size; note: potency is the fitted concentration of half-maximal effect
[4] = qHTS assay for identifying genotoxic compounds that show differential cytotoxicity against isogenic chicken DT40 cell lines with known DNA damage response pathways - Rad54/Ku70 mutant cell line (AID 743015); note: nearly all actives have a fitted effect of over 60% in size; note: potency is the fitted concentration of half-maximal effect
[5] = qHTS assay to identify small molecule antagonists of the androgen receptor (AR) signaling pathway - cell viability counter screen (AID 743033; note: nearly all actives have a fitted effect of over 45% in size; note: potency is the fitted concentration of half-maximal effect)
[6] = qHTS assay to identify small molecule antagonists of the androgen receptor (AR) signaling pathway using the MDA cell line - cell viability counter screen (AID 743041; note: nearly all actives have a fitted effect of over 45% in size; note: potency is the fitted concentration of half-maximal effect)
In short: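 Viability counter screen run alongside the AR antagonist reporter: cells seeded 5 h before compound, R1881 added, 16 h incubation at 37C without CO2, fluorescent CellTiter-Fluor signal quantified.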

[7] = qHTS assay to identify small molecule antagonists of the thyroid receptor (TR) signaling pathway - cell viability counter screen (AID 743064); note: nearly all actives have a fitted effect of over 50% in size; note: potency is the fitted concentration of half-maximal effect
In short: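 Rat GH3 pituitary tumor cells stably expressing two TR response elements driving luciferase were plated, rested 4 h, then dosed with library compounds and T3 (1 nM final). After 23.5 h at 37 °C, CellTiter-Fluor was added for 30 min and fluorescence recorded.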

[8] = qHTS assay to identify small molecule antagonists of the thyroid receptor (TR) signaling pathway (AID 743065); note: nearly all actives have a fitted effect of over 55% in size; note: potency is the fitted concentration of half-maximal effect
In short: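 GH3.TRE-Luc rat pituitary cells carrying two TR response elements driving luciferase were plated for 4 h, given compound plus 1 nM T3 (final), and incubated 23.5 h at 37 C. ONE-Glo luminescence measured reporter inhibition; CellTiter-Fluor fluorescence tracked cytotoxicity.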

[9] = test system: thyroid hormone receptor (rat, GH3 cells); assay: qHTS assay to identify small molecule agonists of the thyroid receptor (TR) signaling pathway (AID 743066; calls by dose curve; note: potency is the fitted concentration of half-maximal effect)
[10] = biological target: Estrogen receptor (Homo sapiens) (UniProt P03372); assay: qHTS assay to identify small molecule antagonists of the estrogen receptor alpha (ER-alpha) signaling pathway (AID 743069; active = well fitted curve in the direction sought with a large enough effect in the signal ratio in the repeat runs, not every such curve was filed as active; inconclusive = weak or mixed curves, or effect the other way; inactive = no such curve, though single readings can be large or run the other way; the % refers to the signal ratio)
Chain of Estrogen receptor (Homo sapiens) (P03372 whole entry, looked up): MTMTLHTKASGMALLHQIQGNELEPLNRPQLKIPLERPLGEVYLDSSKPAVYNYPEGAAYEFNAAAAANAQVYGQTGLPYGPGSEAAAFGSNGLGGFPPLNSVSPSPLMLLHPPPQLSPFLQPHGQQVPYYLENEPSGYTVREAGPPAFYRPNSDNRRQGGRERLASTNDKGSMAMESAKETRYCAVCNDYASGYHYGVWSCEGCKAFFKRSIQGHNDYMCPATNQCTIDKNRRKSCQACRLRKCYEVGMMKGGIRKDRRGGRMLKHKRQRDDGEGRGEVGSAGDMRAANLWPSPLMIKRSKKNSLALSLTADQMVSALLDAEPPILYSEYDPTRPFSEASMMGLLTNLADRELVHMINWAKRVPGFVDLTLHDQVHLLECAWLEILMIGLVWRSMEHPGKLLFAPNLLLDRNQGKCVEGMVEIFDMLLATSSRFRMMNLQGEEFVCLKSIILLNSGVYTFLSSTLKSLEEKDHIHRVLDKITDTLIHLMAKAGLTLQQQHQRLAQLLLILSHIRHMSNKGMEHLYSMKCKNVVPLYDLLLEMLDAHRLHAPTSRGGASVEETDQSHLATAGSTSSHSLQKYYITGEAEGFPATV
In short: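 Estradiol-stimulated ER-alpha-UAS-bla HEK293 cells, 18 hr compound exposure at 37C. LiveBLAzer B/G substrate, 2 hr RT, fluorescence read.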

[11] = qHTS assay to identify small molecule antagonists of the estrogen receptor alpha (ER-alpha) signaling pathway - cell viability counter screen (AID 743074; calls by dose curve;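 note: HEK293 cells carrying ER-alpha-UAS-bla reporter stimulated with 17beta-estradiol; nearly all actives have a fitted effect of over 45% in size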; note: potency is the fitted concentration of half-maximal effect)
[12] = biological target: Estrogen receptor (Homo sapiens) (UniProt P03372); assay: qHTS assay to identify small molecule agonists of the estrogen receptor alpha (ER-alpha) signaling pathway (AID 743075; calls by dose curve;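 note: HEK293 GripTite cells with ER-alpha and UAS-driven beta-lactamase reporter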; note: potency is the fitted concentration of half-maximal effect)
[13] = biological target: Estrogen receptor (Homo sapiens) (UniProt P03372); assay: qHTS assay to identify small molecule agonists of the estrogen receptor alpha (ER-alpha) signaling pathway using the BG1 cell line (AID 743079); note: nearly all actives have a fitted effect of over 20% in size; note: potency is the fitted concentration of half-maximal effect
[14] = qHTS assay to identify small molecule antagonists of the estrogen receptor alpha (ER-alpha) signaling pathway using the BG1 cell line (AID 743080; calls by dose curve;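 note: BG1 cells stimulated with 17beta-estradiol alongside compound; nearly all actives have a fitted effect of over 25% in size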)
In short: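 Readout is ONE-Glo luminescence, taken 30 min at room temperature after reagent addition, preceded by a CellTiter-Fluor viability read; BG1-Luc-4E2 cells had received compound and 17beta-estradiol for 21.5 h at 37 C.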

[15] = qHTS assay to identify small molecule antagonists of the estrogen receptor alpha (ER-alpha) signaling pathway using the BG1 cell line - cell viability counter screen (AID 743081);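 note: compound given together with 17beta-estradiol as the ER stimulus; nearly all actives have a fitted effect of over 45% in size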; note: potency is the fitted concentration of half-maximal effect
Aromatase (Homo sapiens) = Aromatase (Homo sapiens) (UniProt P11511); assay: qHTS assay to identify aromatase inhibitors (AID 743083); note: nearly all actives have a fitted effect of over 55% in size; note: potency is the fitted concentration of half-maximal effect
Chain of Aromatase (Homo sapiens) (P11511 whole entry, looked up): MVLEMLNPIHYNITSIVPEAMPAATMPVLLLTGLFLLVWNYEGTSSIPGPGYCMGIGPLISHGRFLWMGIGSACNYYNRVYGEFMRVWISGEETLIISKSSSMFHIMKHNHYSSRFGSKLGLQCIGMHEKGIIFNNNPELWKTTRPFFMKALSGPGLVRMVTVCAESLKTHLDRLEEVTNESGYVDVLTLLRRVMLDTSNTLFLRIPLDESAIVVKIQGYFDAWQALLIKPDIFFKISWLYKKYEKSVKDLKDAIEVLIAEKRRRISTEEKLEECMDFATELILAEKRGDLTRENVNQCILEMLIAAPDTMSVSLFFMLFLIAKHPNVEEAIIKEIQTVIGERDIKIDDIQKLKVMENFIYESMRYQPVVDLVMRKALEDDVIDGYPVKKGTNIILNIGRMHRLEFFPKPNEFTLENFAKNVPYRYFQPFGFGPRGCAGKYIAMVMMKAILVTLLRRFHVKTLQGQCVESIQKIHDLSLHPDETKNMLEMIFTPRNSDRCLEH

[16] = biological target: Androgen receptor (Homo sapiens) (UniProt P10275); assay: qHTS assay to identify small molecule antagonists of the androgen receptor (AR) signaling pathway (AID 743035; active = well fitted inhibition curve with a large enough effect in the signal ratio in the repeat runs, not every such curve was filed as active; inconclusive = weak or mixed curves, or effect the other way; inactive = no such curve, though single readings can be large or run the other way; the % refers to the signal ratio; note: potency is the fitted concentration of half-maximal effect)
Chain of Androgen receptor (Homo sapiens) (P10275 whole entry, looked up): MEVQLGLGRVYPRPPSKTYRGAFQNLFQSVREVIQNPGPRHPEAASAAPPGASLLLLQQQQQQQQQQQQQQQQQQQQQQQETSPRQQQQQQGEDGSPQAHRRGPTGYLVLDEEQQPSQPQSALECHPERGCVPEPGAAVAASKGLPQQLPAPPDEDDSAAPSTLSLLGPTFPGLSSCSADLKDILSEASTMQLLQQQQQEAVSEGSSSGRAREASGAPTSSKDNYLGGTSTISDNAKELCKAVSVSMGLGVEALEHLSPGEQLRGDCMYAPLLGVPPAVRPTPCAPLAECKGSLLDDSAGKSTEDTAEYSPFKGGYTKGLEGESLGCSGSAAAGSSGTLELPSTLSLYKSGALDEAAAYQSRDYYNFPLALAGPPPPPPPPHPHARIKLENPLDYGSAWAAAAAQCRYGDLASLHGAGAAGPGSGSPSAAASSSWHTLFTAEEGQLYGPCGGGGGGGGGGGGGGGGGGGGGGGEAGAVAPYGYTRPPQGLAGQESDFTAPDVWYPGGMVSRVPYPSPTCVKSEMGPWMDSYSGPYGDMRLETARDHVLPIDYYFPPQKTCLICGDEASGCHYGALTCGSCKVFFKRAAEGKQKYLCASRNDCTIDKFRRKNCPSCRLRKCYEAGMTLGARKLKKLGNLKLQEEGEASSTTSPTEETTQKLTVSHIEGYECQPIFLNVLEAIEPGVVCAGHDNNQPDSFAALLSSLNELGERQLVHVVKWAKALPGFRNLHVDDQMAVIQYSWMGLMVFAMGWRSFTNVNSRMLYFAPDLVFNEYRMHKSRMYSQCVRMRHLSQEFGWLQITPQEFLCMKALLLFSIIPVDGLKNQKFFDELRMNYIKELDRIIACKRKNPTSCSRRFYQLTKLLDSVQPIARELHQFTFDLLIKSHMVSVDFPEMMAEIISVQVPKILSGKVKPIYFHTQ
In short: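 Beta-lactamase FRET read (2 h RT incubation with LiveBLAzer B/G) following 16 h of compound plus R1881 treatment of AR-UAS-bla HEK293 cells, which had been pre-incubated 4 h at 37C.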

[17] = biological target: Androgen receptor (Homo sapiens) (UniProt P10275); assay: qHTS assay to identify small molecule agonists of the androgen receptor (AR) signaling pathway (AID 743036; active = well fitted activation curve with a large enough effect in the signal ratio in the repeat runs, with a control signal flat, not every such curve was filed as active; inconclusive = weak or mixed curves, or effect the other way; inactive = no such curve, though single readings can be large or run the other way; the % refers to the signal ratio)
In short: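 Quantitative HTS of the Tox21 10K library in HEK293 cells bearing a stably integrated UAS-controlled beta-lactamase reporter. Compound exposure lasted 16 h at 37C. Reporter activity was detected by FRET substrate fluorescence after 2 h at room temperature.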

[18] = biological target: Androgen receptor (Homo sapiens) (UniProt P10275); assay: qHTS assay to identify small molecule agonists of the androgen receptor (AR) signaling pathway using the MDA cell line (AID 743040; note: nearly all actives have a fitted effect of over 20% in size); settings: MDA-kb2 AR-luc cells, MMTV luciferase, 16 h; activity change: at 70.3 µM (top of the series), stronger effect = higher value
In short: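 Luminescence from ONE-Glo, read after 30 min at room temperature, reflects MMTV-driven luciferase in MDA-kb2 cells (AR- and GR-responsive). Treatment lasted 16 h at 37C, 0% CO2.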

[19] = biological target: Androgen receptor (Homo sapiens) (UniProt P10275); assay: qHTS assay to identify small molecule antagonists of the androgen receptor (AR) signaling pathway using the MDA cell line (AID 743042; note: nearly all actives have a fitted effect of over 55% in size; note: potency is the fitted concentration of half-maximal effect)
In short: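 MDA-kb2 cells (human breast carcinoma, stably carrying an MMTV-luciferase reporter responsive to AR and GR) were plated at 3,000 cells/well and preincubated 5 hr at 37C, then given compound plus R1881 agonist for 16 h. ONE-Glo luminescence was read.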

SMILES	Potency [1]	Potency [2]	Potency [3]	Potency [4]	Potency [5]	Potency [6]	Potency [7]	Potency [8]	Potency [9]	Potency [10]	Potency [11]	Potency [12]	Potency [13]	Potency [14]	Potency [15]	Potency (Aromatase (Homo sapiens))	Potency [16]	Potency [17]	Potency [18]	Potency [19]
NNC(=S)NN	inactive	61.1 µM (active)	54.5 µM (active)	43.3 µM (active)	inactive	inactive	inactive	inactive	inactive and 61.1 µM (active)	inactive	inactive	inactive	inactive	inactive	inactive	inactive				
Nc1ccc(-c2ccccc2)cc1	inactive	inactive and 54.5 µM (active)	inactive and 54.5 µM (active)	inactive and 30.6 µM (active)	inactive	inactive	inactive	inactive	inactive	inactive	inactive	inactive	25 nM (active) and 10.9 µM (active)		inactive	inactive				
Nc1cccnc1	inactive	inactive	inactive	inactive	inactive	inactive	inactive	inactive	inactive	inactive	inactive	inactive	inactive	inactive	inactive	inactive				
Cc1cc(C)cc(C)c1	inactive	inactive	inactive	inactive	inactive	inactive	inactive	inactive	inactive		inactive				inactive					
C=C(C)[C@H]1Cc2c(ccc3c2O[C@@H]2COc4cc(OC)c(OC)cc4[C@@H]2C3=O)O1	inactive	59.6 nM (active) and 19.6 nM (active) and 8.6 nM (active)	119 nM (active) and 11 nM (active) and 8.6 nM (active)	75 nM (active) and 9.8 nM (active) and 8.6 nM (active)	62.5 nM (active) and 38.9 nM (active)	393 nM (active) and 39.1 nM (active) and 30.6 nM (active)	841 nM (active) and 8.75 µM (active) and 4.86 µM (active)	237 nM (active) and 34.8 nM (active) and 61.1 nM (active)	inactive		67.4 nM (active) and 44.2 nM (active)				7.8 µM (active) and 38.6 µM (active)	15 µM (active) and 34.8 µM (active) and 34.4 µM (active)	756 nM (active) and 279 nM (active)	inactive	inactive	188 nM (active) and 24.7 nM (active) and 9.7 nM (active)
Cc1cc(Cl)ccc1OCCCC(=O)O	inactive	inactive	inactive	inactive	inactive	inactive	inactive	inactive	inactive						inactive	inactive			inactive	inactive
CCOc1cc(C=O)ccc1O	inactive	inactive	inactive	inactive	inactive	inactive	inactive	inactive	inactive		inactive				inactive					
CC(C)N(C(=O)SCC(Cl)=C(Cl)Cl)C(C)C	inactive	61.1 µM (active)	inactive and 54.5 µM (active)	inactive and 30.6 µM (active)	inactive	inactive	47.9 µM (active)	53.8 µM (active) and 61.1 µM (active)	inactive		inactive				inactive					
NCc1cccnc1	inactive	inactive	inactive	inactive	inactive	inactive	inactive	inactive	inactive	inactive	inactive	inactive	inactive	inactive	inactive	inactive				
O=S(=O)(Oc1ccc(Cl)cc1)c1ccc(Cl)cc1	inactive	inactive	inactive	inactive	inactive	inactive	inactive	inactive	inactive	inactive	inactive	inactive	inactive	inactive	inactive	inactive				
COP(=O)(OC)OC	inactive	inactive	inactive	inactive	inactive	inactive	inactive	inactive	inactive	inactive		inactive	inactive	inactive	inactive	inactive	inactive	inactive	inactive	inactive
O=C(O)CC[N+](=O)[O-]	inactive	70.8 µM (active) and inactive	inactive	inactive	inactive	inactive	inactive	inactive	inactive		inactive				inactive	inactive	inactive	inactive	inactive	inactive
CCC(C)(C)c1ccc(O)cc1	inactive	inactive and 54.5 µM (active)	inactive and 61.8 µM (active) and 30.6 µM (active)	inactive and 54.5 µM (active)	inactive	inactive	inactive	inactive	inactive	inactive	inactive	inactive and 15.7 µM [inconclusive] (active) and 55 µM [activator] (active)	17.4 µM (active) and 24.3 µM (active)	inactive	inactive	inactive				
